The values below come from PMC7826789 (International Journal of Molecular Sciences, 2021).

Test systems include ERN1; FER; FES; FGFR1; FGFR2; FGFR3(G697C).
What all share (conditions): Compound Concentration (nM):1000
Another assay relates to T1, ERK4.
T1 construct: gene MAPK4

The next assay relates to T2, ERK5.
T2 construct: gene MAPK7

In the next assay the test system is T3, ERK8.
T3 construct: gene MAPK15

A further assay concerns T4, FAK.
T4 construct: gene PTK2
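Further: KINOMEscan scanMAX binding as percent activity remaining versus control; lower means stronger binding.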

For `NS(=O)(=O)c1ccc(N/N=C2\C(=O)Nc3ccc(C(=O)NCc4ccncc4)cc32)cc1` [GW300657X], the “Percent Control” value in the assay on ERK4 came to 100%; with ERK5, 39%; in the assay with ERK8 it was 4%; with ERN1, 57%; in the assay on FAK, 86%; in the assay on FER it was 100%. The “Percent Control” value in the assay on FES was 100%; in the assay with FGFR1 it was 91%; with FGFR2, 80%; in the assay on FGFR3(G697C), 100%.
Take `COc1cccc(-c2c[nH]c3c(N/N=C/c4ccncc4)ncnc23)c1` [GW814408X]: the “Percent Control” value with ERK4 worked out at 8.3%; in the assay with ERK5 it was 100%; in the assay with ERK8, 2%; in the assay with ERN1, 100%; in the assay on FAK it was 100%; with FER, 100%. For the same compound, the “Percent Control” value in the assay with FES, with FGFR1, in the assay with FGFR2 and with FGFR3(G697C) was 100% each time.
`COc1cc2ncn(-c3cc(O[C@H](C)c4ccccc4Cl)c(C(N)=O)s3)c2cc1OC` [GSK237701A]: the “Percent Control” value with ERK4 is recorded as 100%; with ERK5, 100%; with ERK8, 84%; in the assay with ERN1, 88%; with FAK, 100%; in the assay on FER, 100%. Further, the “Percent Control” value with FES is 95%; in the assay on FGFR1 it was 65%; in the assay on FGFR2, 58%; in the assay on FGFR3(G697C), 63%.
Consider `CN(C)CCNC(=O)Nc1ccc(N(C)c2ccnc(Nc3ccc(CS(C)(=O)=O)cc3)n2)cc1.Cl` [GW830900A], for which the “Percent Control” value is on record as 93% in the assay on ERK4; 100% in the assay with ERK5; 78% in the assay on ERK8; 72% with ERN1; 49% with FAK; 100% in the assay on FER. For the same compound, the “Percent Control” value in the assay with FES was 100%; in the assay with FGFR1, 100%; in the assay with FGFR2, 94%; in the assay on FGFR3(G697C) it was 100%.
For `COc1ccccc1-c1cc(/C=C2\C(=O)Nc3ncc(Br)cc32)cc(Br)c1O` [GW442130X], the “Percent Control” value with ERK4 is recorded as 100%; with ERK5 it was 100%; in the assay with ERK8, 100%; in the assay with ERN1, 100%; in the assay with FAK, 97%; in the assay on FER, 100%. The “Percent Control” value in the assay with FES, with FGFR1, in the assay on FGFR2 and in the assay on FGFR3(G697C) was 100% throughout.
Turning to `CN1CCN(C(=O)c2ccc(NC(=O)Nc3ccc(N(C)c4ccnc(Nc5ccc(CS(C)(=O)=O)cc5)n4)cc3)cc2)CC1.Cl` [GW830263A], the “Percent Control” value with ERK4 was 100%; in the assay on ERK5 it was 100%; with ERK8 it was 25%; with ERN1, 25%; in the assay with FAK, 36%; with FER, 46%. For the same compound, the “Percent Control” value in the assay with FES is 67%; with FGFR1 it was 100%; in the assay with FGFR2, 99%; in the assay with FGFR3(G697C) it was 100%.
As to `COc1ccc2[nH]c3c4[nH]c5ccc(OC)cc5c4c4c(c3c2c1)C(=O)NC4=O` [GW296115X], the “Percent Control” value is 74% in the assay on ERK4; 69% in the assay with ERK5; 58% in the assay on ERK8; 93% in the assay on ERN1; 85% in the assay with FAK; 58% in the assay with FER. Besides, the “Percent Control” value in the assay with FES is 86%; with FGFR1, 100%; in the assay on FGFR2, 88%; in the assay with FGFR3(G697C), 100%.
Take `COc1cc(N2CCN(C(C)C)CC2)ccc1Nc1nc(Nc2ccc(F)cc2C(=O)NC[C@@H](O)CO)c2cc[nH]c2n1` [GSK1392956A]: the “Percent Control” value is on record as 100% with ERK4; 99% in the assay with ERK5; 100% with ERK8; 43% with ERN1; 4.5% with FAK; 43% in the assay with FER. Moreover, the “Percent Control” value in the assay on FES is 58%; in the assay on FGFR1, 100%; in the assay on FGFR2, 97%; with FGFR3(G697C) it was 98%.
As for `CCS(=O)(=O)c1ccc(OC)c(Nc2ncc(-c3cccc(OC)c3)o2)c1` [GW580509X], the “Percent Control” value came out at 100% in the assay with ERK4; 100% in the assay on ERK5; 100% with ERK8; 76% with ERN1; 100% in the assay with FAK; 100% in the assay with FER. Moreover, the “Percent Control” value with FES is 100%; in the assay with FGFR1, 39%; with FGFR2, 58%; with FGFR3(G697C) it was 31%.
With `NS(=O)(=O)c1ccc(N/N=C2\C(=O)Nc3ccc(Cl)cc32)cc1` [GW280670X], the “Percent Control” value in the assay with ERK4 was found to be 100%; in the assay with ERK5, 100%; in the assay with ERK8, 59%; in the assay on ERN1, 100%; with FAK, 100%; with FER, 90%. In addition, the “Percent Control” value in the assay on FES, in the assay with FGFR1, in the assay with FGFR2 and in the assay with FGFR3(G697C) was 100% each time.
As to `O=C(Nc1n[nH]c2nc(-c3ccc(O)cc3)c(Br)cc12)C1CC1` [SB-725317], the “Percent Control” value with ERK4 is 100%; in the assay on ERK5 it was 2.4%; in the assay on ERK8, 27%; in the assay on ERN1, 93%; in the assay with FAK, 100%; with FER, 100%. Besides, the “Percent Control” value with FES, with FGFR1, in the assay with FGFR2 and with FGFR3(G697C) was 100% throughout.
Turning to `Cc1cc(O)cc(C)c1/C=C/c1cncc(C(N)=O)c1` [GW435821X], the “Percent Control” value is reported as 100% in the assay on ERK4; 100% in the assay with ERK5; 100% in the assay on ERK8; 82% in the assay with ERN1; 100% with FAK; 98% in the assay on FER. Further, the “Percent Control” value in the assay on FES was 100%; in the assay with FGFR1, 92%; in the assay with FGFR2, 100%; in the assay with FGFR3(G697C), 100%.
Consider `Cl.O=C(O[C@H]1CN[C@H](C#Cc2cc3ncnc(Nc4ccc5c(cnn5Cc5ccccc5)c4)c3s2)C1)N1CCOCC1` [GSK200398A], for which the “Percent Control” value is listed as 99% in the assay on ERK4; 89% with ERK5; 90% in the assay with ERK8; 88% in the assay on ERN1; 96% with FAK; 94% in the assay on FER. In addition, the “Percent Control” value in the assay on FES is 95%; in the assay on FGFR1, 100%; with FGFR2, 100%; with FGFR3(G697C), 86%.
Take `NS(=O)(=O)c1ccc(N/N=C2\C(=O)Nc3ccc(-c4cnco4)cc32)cc1` [GW276655]: the “Percent Control” value came to 100% in the assay with ERK4; 98% with ERK5; 23% in the assay with ERK8; 89% in the assay on ERN1; 68% in the assay on FAK; 91% in the assay on FER. The “Percent Control” value with FES was 86%; in the assay with FGFR1, 85%; in the assay with FGFR2, 100%; in the assay on FGFR3(G697C), 78%.
Take `NS(=O)(=O)c1ccc(Nc2ncc(-c3ccccc3)o2)cc1` [GW572399X]: the “Percent Control” value with ERK4 was determined as 100%; in the assay on ERK5 it was 100%; in the assay on ERK8, 28%; in the assay with ERN1 it was 100%; in the assay with FAK, 100%; in the assay with FER, 100%. In addition, the “Percent Control” value in the assay with FES, in the assay on FGFR1, in the assay with FGFR2 and with FGFR3(G697C) was 100% in each case.
